The panel holds about 79,000 compounds, 15% with a hit somewhere; the sample as a whole holds those more often. Calls of active or inactive are those of the source. No stated cut-off is given here; in the data, active means growth inhibition above about 70%; inactive means the rest.
Experiments:
[1] = NCI Yeast Anticancer Drug Screen. Data for the rad52 strain (AID 147);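 further: 0% = growth of vehicle-treated control cultures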; conditions: S. cerevisiae rad52 mutant growth inhibition, active compounds read high
In short: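 The repair-mutant yeast strain was incubated with compounds, then growth was read and inhibition derived relative to vehicle.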

[2] = NCI Yeast Anticancer Drug Screen. Data for the wt1 strain (AID 149);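 further: 0% = growth of vehicle-treated wt1 cultures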; conditions: S. cerevisiae wt1 strain (SPY 50644) growth inhibition, active compounds read high
In short: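 Readout: yeast growth inhibition, normalised to vehicle controls, in the wt1 strain exposed to test compounds.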

[3] = NCI Yeast Anticancer Drug Screen. Data for the rad50EPP+ strain (AID 151);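 further: 0% = growth of vehicle-treated control cultures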; conditions: S. cerevisiae rad50 mutant strain, active compounds read high
In short: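 Vehicle-normalised growth inhibition; rad50EPP+ yeast strain, altered in DNA damage repair, compound-treated.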

[4] = NCI Yeast Anticancer Drug Screen. Data for the rad50 strain (AID 155);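 further: 0% = growth of vehicle-only cultures of the same strain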; conditions: S. cerevisiae rad50 strain growth inhibition, active compounds read high
In short: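 Compounds were tested on a yeast strain with an engineered DNA damage repair alteration; the reported value is growth inhibition normalised to vehicle treatment.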

[5] = NCI Yeast Anticancer Drug Screen. Data for the mec2-1 strain (AID 157); conditions: S. cerevisiae mec2-1 strain, active compounds read high
In short: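 Mutant yeast (mec2-1) grown with compound; growth inhibition relative to vehicle control reported.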

[6] = NCI Yeast Anticancer Drug Screen. Data for the rad14 strain (AID 159);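 further: 0% = growth of vehicle-treated control cultures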; conditions: S. cerevisiae rad14 strain growth inhibition, active compounds read high
In short: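 Compound-treated yeast with a defined DNA-repair lesion; growth inhibition normalised to vehicle-treated cultures.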

[7] = NCI Yeast Anticancer Drug Screen. Data for the sgs1 mgt1 strain (AID 161);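 further: 0% = growth of cultures given vehicle only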; conditions: S. cerevisiae sgs1 mgt1 strain, active compounds read high
In short: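 Percent growth inhibition was derived by comparing compound-exposed mutant yeast with vehicle-exposed cultures. The strain carries alterations in DNA damage repair.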

[8] = NCI Yeast Anticancer Drug Screen. Data for the CLN2oe strain (AID 163);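 further: 0% = growth of vehicle-only control cultures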; conditions: S. cerevisiae CLN2oe strain, active compounds read high
In short: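 Compounds are applied to yeast harbouring a defined cell-cycle control change; reduced growth compared with vehicle-treated controls gives the value.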

[9] = NCI Yeast Anticancer Drug Screen. Data for the bub3 strain (AID 167); conditions: S. cerevisiae bub3 mutant strain, active compounds read high
In short: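 Growth of a checkpoint-deficient yeast mutant is measured after compound exposure. Values represent inhibition relative to vehicle.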

[10] = NCI Yeast Anticancer Drug Screen. Data for the wt2 strain (AID 169);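 further: 0% = growth of vehicle-treated yeast cultures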; conditions: S. cerevisiae wt2 strain growth inhibition, active compounds read high
In short: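 Against vehicle-treated controls, the growth of yeast exposed to each compound was compared, and the inhibition was recorded.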

[11] = NCI Yeast Anticancer Drug Screen. Data for the mlh1 strain (AID 171);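 further: 0% = growth of vehicle-treated control cultures of the same strain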; conditions: S. cerevisiae mlh1 strain growth inhibition, active compounds read high
In short: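 Measured: yeast growth. Reference: vehicle-treated controls. Organism: strain with a defined alteration affecting DNA damage repair or cell cycle control, treated with compound.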

[12] = NCI Yeast Anticancer Drug Screen. Data for the sgs1 strain (AID 173);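 further: 0% = growth of vehicle-only control cultures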; conditions: S. cerevisiae sgs1 mutant, active compounds read high
In short: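 Each compound was added to cultures of the altered yeast strain. Growth was recorded, and inhibition was derived by comparison with vehicle controls.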

[13] = NCI Yeast Anticancer Drug Screen. Data for the mlh1 rad18 strain (AID 175); conditions: S. cerevisiae mlh1 rad18 strain growth inhibition, active compounds read high
In short: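 Genetically defined yeast (DNA repair-deficient) exposed to compounds; growth inhibition determined relative to vehicle.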

[14] = NCI Yeast Anticancer Drug Screen. Data for the cln2 rad14 strain (AID 165);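 further: 0% = growth equal to vehicle treated cultures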; conditions: S. cerevisiae cln2 rad14 strain, active compounds read high
In short: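 Readout is yeast growth inhibition versus vehicle-treated controls, using a strain with cln2 and rad14 alterations exposed to compound.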

[15] = NCI Yeast Anticancer Drug Screen. Data for the rad18 strain (AID 177); conditions: S. cerevisiae rad18 mutant growth inhibition, active compounds read high
In short: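 Vehicle-treated cultures served as the baseline for scoring compound-induced growth inhibition in DNA-repair-mutant yeast.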

[16] = NCI Yeast Anticancer Drug Screen. Data for the mgt1 strain (AID 153); conditions: S. cerevisiae mgt1 mutant growth inhibition, active compounds read high
In short: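 Vehicle-normalized growth inhibition is determined in mgt1 yeast, a strain selected for a defined alteration in DNA repair or cell cycle control.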

[17] = at 5.0 µM (retest, dose inferred, filed as 0.5)
[18] = at 50.0 µM (retest, dose inferred, filed as 5.0)

Measured: growth inhibition

CC1=C(O)C(=O)C=C2C1=CC=C1[C@@]2(C)CCC2(C)[C@@H]3C[C@@H](C)C(=O)C[C@]3(C)CC[C@]12C (stereo partly drawn)
active: [1]; at 11.0 µM 98% | [1]; at 33.0 µM 98% | [1]; at 100.0 µM 96% | [2]; at 11.0 µM 96% | [2]; at 33.0 µM 97% | [2]; at 100.0 µM 96% | [4]; at 11.0 µM 96% | [4]; at 33.0 µM 97% | [4]; [18] 97% | [4]; at 50.0 µM 88.3% | [4]; at 100.0 µM 97% | [5]; at 11.0 µM 97% | [5]; at 33.0 µM 98% | [5]; [18] 99% | [5]; at 50.0 µM 90.5% | [5]; at 100.0 µM 96% | [6]; at 11.0 µM 94% | [6]; at 33.0 µM 97% | [6]; at 100.0 µM 95% | [7]; [18] 96% | [7]; at 50.0 µM 87.3% | [8]; at 11.0 µM 98% | [8]; at 33.0 µM 98% | [8]; at 100.0 µM 95% | [9]; at 11.0 µM 96% | [9]; at 33.0 µM 97% | [9]; [18] 97% | [9]; at 50.0 µM 87.9% | [9]; at 100.0 µM 96% | [10]; at 11.0 µM 93% | [10]; at 33.0 µM 97% | [10]; at 100.0 µM 96% | [11]; at 11.0 µM 95% | [11]; at 33.0 µM 98% | [11]; at 100.0 µM 96% | [12]; at 11.0 µM 96% | [12]; at 33.0 µM 97% | [12]; at 100.0 µM 96% | [13]; [18] 97% | [13]; at 50.0 µM 88.2%
inactive: [1]; at 1.2 µM 41% | [1]; at 3.7 µM 58% | [2]; at 1.2 µM 9% | [2]; at 3.7 µM 8% | [3]; at 1.2 µM 9% | [3]; at 3.7 µM 12% | [3]; at 11.0 µM 29% | [3]; at 33.0 µM 32% | [3]; at 100.0 µM 59% | [4]; at 1.2 µM 11% | [4]; at 3.7 µM 28% | [4]; [17] 4% | [5]; at 1.2 µM 5% | [5]; at 3.7 µM 24% | [5]; [17] 4% | [6]; at 1.2 µM -26% | [6]; at 3.7 µM -13% | [7]; [17] 16% | [8]; at 1.2 µM -13% | [8]; at 3.7 µM 10% | [9]; at 1.2 µM -19% | [9]; at 3.7 µM -6% | [9]; [17] 38% | [10]; at 1.2 µM 0% | [10]; at 3.7 µM 0% | [11]; at 1.2 µM 14% | [11]; at 3.7 µM 31% | [12]; at 1.2 µM 17% | [12]; at 3.7 µM 42% | [13]; [17] 41%

CC1CCCN(CCc2ccccc2)CC1 (stereo not drawn)
active: [7]; [18] 76% | [9]; [18] 83% | [13]; [18] 78%
inactive: [1]; at 1.2 µM 1% | [1]; at 3.7 µM 4% | [1]; at 11.0 µM 11% | [1]; at 33.0 µM 16% | [1]; at 100.0 µM 26% | [2]; at 1.2 µM 2% | [2]; at 3.7 µM 8% | [2]; at 11.0 µM 8% | [2]; at 33.0 µM 7% | [2]; at 100.0 µM 5% | [3]; at 1.2 µM 2% | [3]; at 3.7 µM 3% | [3]; at 11.0 µM 4% | [3]; at 33.0 µM 4% | [3]; at 100.0 µM 5% | [4]; at 1.2 µM 1% | [4]; at 3.7 µM 6% | [4]; [17] -8% | [4]; at 11.0 µM 10% | [4]; at 33.0 µM 13% | [4]; [18] 66% | [4]; at 50.0 µM 17.4% | [4]; at 100.0 µM 14% | [5]; at 1.2 µM 0% | [5]; at 3.7 µM 8% | [5]; [17] -13% | [5]; at 11.0 µM 12% | [5]; at 33.0 µM 15% | [5]; [18] 11% | [5]; at 50.0 µM 20.9% | [5]; at 100.0 µM 22% | [6]; at 1.2 µM 2% | [6]; at 3.7 µM 14% | [6]; at 11.0 µM 29% | [6]; at 33.0 µM 33% | [6]; at 100.0 µM 31% | [7]; [17] 13% | [7]; at 50.0 µM 28.8% | [8]; at 1.2 µM -5% | [8]; at 3.7 µM -8% | [8]; at 11.0 µM 18% | [8]; at 33.0 µM 30% | [8]; at 100.0 µM 43% | [14]; [17] 5% | [14]; [18] 37% | [14]; at 50.0 µM 58.6% | [9]; at 1.2 µM -3% | [9]; at 3.7 µM 0% | [9]; [17] 2% | [9]; at 11.0 µM 9% | [9]; at 33.0 µM 21% | [9]; at 50.0 µM 46.6% | [9]; at 100.0 µM 25% | [10]; at 1.2 µM 2% | [10]; at 3.7 µM 4% | [10]; at 11.0 µM 6% | [10]; at 33.0 µM 8% | [10]; at 100.0 µM 10% | [11]; at 1.2 µM 1% | [11]; at 3.7 µM 4% | [11]; at 11.0 µM 10% | [11]; at 33.0 µM 15% | [11]; at 100.0 µM 14% | [12]; at 1.2 µM 0% | [12]; at 3.7 µM 7% | [12]; at 11.0 µM 16% | [12]; at 33.0 µM 23% | [12]; at 100.0 µM 21% | [13]; [17] 19% | [13]; at 50.0 µM 34.9% | [15]; at 1.2 µM 3% | [15]; at 3.7 µM 7% | [15]; at 11.0 µM 15% | [15]; at 33.0 µM 12% | [15]; at 100.0 µM 16%

S=C1NC2(CCCCC2)NC12CCCCC2
inactive: [2]; at 1.2 µM -2% | [2]; at 3.7 µM -3% | [2]; at 11.0 µM 3% | [2]; at 33.0 µM 8% | [2]; at 100.0 µM 13% | [3]; at 1.2 µM -2% | [3]; at 3.7 µM 0% | [3]; at 11.0 µM 2% | [3]; at 33.0 µM 8% | [3]; at 100.0 µM 7% | [16]; at 1.2 µM -2% | [16]; at 3.7 µM -8% | [16]; at 11.0 µM 5% | [16]; at 33.0 µM 17% | [16]; at 100.0 µM 10% | [4]; at 1.2 µM 0% | [4]; at 3.7 µM 9% | [4]; [17] 11% | [4]; at 11.0 µM 19% | [4]; at 33.0 µM 19% | [4]; [18] 33% | [4]; at 50.0 µM 44.9% | [4]; at 100.0 µM 11% | [5]; at 1.2 µM -12% | [5]; at 3.7 µM -19% | [5]; [17] 3% | [5]; at 11.0 µM -18% | [5]; at 33.0 µM -1% | [5]; [18] 23% | [5]; at 50.0 µM 4.85%

Reference: PubChem BioAssay (NCI)
